# The campaign covered roughly 380,000 compounds. About 170 (0.045%) were called active. Shown is part of a subset that was picked to be rich in actives. Unmarked numbers belong to inactive results. Calls come from the whole dose curve; as a rule, active = well fitted inhibition curve with a large enough effect; inconclusive = small, poorly fitted or top-dose-only effect; inactive = no such curve, though single readings can be large or run the other way.
# Molecular target: Phosphoglycerate kinase, glycosomal (Trypanosoma brucei brucei) (UniProt P07378)
# Assay: qHTS Assay to Find Inhibitors of Phosphoglycerate Kinase; note: nearly all actives have a fitted effect of over 60% in size
# Settings: PGK/GAPDH coupled, Kinase-Glo luminescence, 60 min; series mostly up to 57.5 µM; activity change, negative = inhibition: at the top concentration
# Summary of the method: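 Luminescent ATP detection (Kinase-Glo Plus) follows a 60-minute room-temperature incubation, with wells lacking PGK as controls. Buffer: 100 mM TEA (pH 7.6), 5 mM MgCl2, 0.01% Tween-20. Coupling enzyme GAPDH (100 nM final) supplies unstable 1,3-BPG in-well.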
# % is set by controls: 0 for no effect and ±100 for the full control effect; potency is the fitted concentration of half-maximal effect.
# Phosphoglycerate kinase, glycosomal (Trypanosoma brucei brucei), sequence (P07378 whole entry, looked up): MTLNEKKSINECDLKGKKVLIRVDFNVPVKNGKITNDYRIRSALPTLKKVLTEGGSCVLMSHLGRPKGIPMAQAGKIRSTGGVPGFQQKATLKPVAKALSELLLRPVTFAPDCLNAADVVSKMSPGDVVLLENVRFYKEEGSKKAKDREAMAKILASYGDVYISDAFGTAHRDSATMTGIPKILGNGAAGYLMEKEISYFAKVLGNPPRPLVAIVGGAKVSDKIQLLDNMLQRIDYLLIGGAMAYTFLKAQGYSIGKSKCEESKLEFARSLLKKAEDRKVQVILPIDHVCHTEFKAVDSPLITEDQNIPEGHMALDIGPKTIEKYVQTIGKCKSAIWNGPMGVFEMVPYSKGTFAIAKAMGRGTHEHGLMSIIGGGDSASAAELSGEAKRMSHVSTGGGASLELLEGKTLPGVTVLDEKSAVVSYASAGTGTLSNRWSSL
SMILES,"activity change, negative = inhibition [%]",Potency,outcome
CCOc1ccc(C2CC(=O)c3c([nH]c(C(=O)OCc4ccccc4)c3C)C2)cc1 (stereo not given),2.31,–,–
CCCNC(=O)c1ccc2c(c1)ncn2-c1ccc(C)cc1C,-4,–,–
CCc1cnc2c(c1SCC(=O)N1CCC(C)CC1)c(=O)n(C)c(=O)n2C,–,–,inactive
COc1ccc(C(=O)N2CCC(c3nc4ccccc4o3)CC2)cc1,3.31,–,–
CCn1cc2nc(SCc3cccc(F)c3)n(CCc3ccccc3)c(=O)c2n1,-9.15,–,–
Cc1ccc(NC(=O)Cn2cnc3nc4c(cc3c2=O)CCCC4)cc1Cl,-6.55,–,–
O=C(CSc1ncc(CO)n1Cc1ccc(F)cc1)NCc1ccco1,-6.21,–,–
COc1cc(Nc2nc(-c3ccc(OC)c(OC)c3)nc3ccccc23)cc(OC)c1,-16,–,–
Cc1c(CC(=O)N2CCN(C(=O)C3COc4ccccc4O3)CC2)c(=O)oc2c(O)c(O)ccc12 (stereo not given),–,8.91 µM (active),–
COc1ccc(CCNC(=O)c2cn(C)c3ccc(S(=O)(=O)N(C)C4CCCCC4)cc3c2=O)cc1OC,–,–,inactive
COc1ccc(-n2c(SCC(N)=O)nc3c(oc4ccccc43)c2=O)cc1,5.05,–,–
CCC(=O)Nc1c(C(=O)N2CCN(c3ccc(F)cc3)CC2)oc2ccccc12,3.16,–,–
COc1ccc(-c2cn3c(C)c(C(=O)Nc4cc(C)cc(C)c4)sc3n2)cc1,-0.686,–,–
CCC1CN(S(=O)(=O)c2cc(-c3cc(C)no3)ccc2C)c2cc(C)ccc2O1 (stereo not given),-0.193,–,–
Cc1ccccc1CNC(=O)C(=O)NCC(c1cccs1)S(=O)(=O)c1cccs1 (stereo not given),9.59,–,–
Fc1ccc(-c2nn(-c3ccccc3Cl)c3c2cnc2ccccc23)cc1,-9.02,–,–
Cc1oc2ncnc(N3CCOCC3)c2c1C(=O)NCCc1ccccc1,-4.29,–,–
COc1ccc(C2C(=O)N(C3CCCCCC3)CC(=O)N2CCc2ccc(Cl)cc2)cc1OC (stereo not given),–,–,inactive
Cc1ccc(NC(=O)c2oc3ccccc3c2NC(=O)Cc2cccs2)cc1,-7.26,–,–
Cc1ccc(Cl)cc1NC(=O)CCS(=O)(=O)c1ccc(Br)s1,-2.54,–,–

SMILES,"activity change, negative = inhibition [%]",Potency,outcome
CC(=O)Nc1cc(C(=O)NCc2ccc(F)cc2Cl)ccc1Sc1ccc(Cl)cc1,8.65,–,–
Cc1c(C)n(Cc2ccc(Cl)cc2)c2ccc(C(=O)NCCc3ccc(S(N)(=O)=O)cc3)cc12,-1.01,–,–
C/C=C(\C)C(=O)N1CC2(CC(c3cccc(NC(=O)CCCCC)c3)=NO2)C[C@@H]1C(N)=O (stereo not given in full),-20.1,–,–
COc1ccc(CCNS(=O)(=O)c2cc(-c3cc(C)no3)ccc2C)cc1OC,7.73,–,–
O=C(OCc1cc(=O)n2nc(C3CC3)sc2n1)c1ccccc1Cl,-8.07,–,–
Cc1ccc(-c2nnc3c4ccccc4c(C)nn23)cc1NC(=O)c1cccc(Br)c1,7.56,–,–
Cc1ccc(-n2nc(CO)c(C(=O)NCCc3ccccc3)n2)cc1,-11.4,–,–
CCc1ccc(NC(=O)CCCc2nnc3n(CCCOC)c(=O)c4sccc4n23)cc1,2.03,–,–
COc1ccc(OC)c(NC(=O)C2CCN(S(=O)(=O)c3ccc(C)cc3)CC2)c1,-0.994,–,–
CCCN1CN=C(NS(=O)(=O)c2ccc(NC(C)=O)cc2)NC1,-8.9,–,–
COC(=O)c1ccc(Cn2c(SCC(=O)N(C)c3ccccc3)nc3ccccc32)cc1,-5.74,–,–
COc1cccc(N2CCN(S(=O)(=O)c3cc(Br)cc4c3N(C(=O)C3CC3)CC4)CC2)c1,-3.4,–,–
O=C(Nc1nnc(C2CC(=O)N(c3ccc(Cl)cc3)C2)s1)c1ccco1 (stereo not given),-4.59,–,–
O=C(c1cnn(-c2ccc(F)cc2)c1-n1cccc1)N1CCN(c2ccc(F)cc2)CC1,1.01,–,–
COc1cc(C(CC(=O)NCCC(C)C)N2Cc3ccccc3C2=O)cc(OC)c1OC (stereo not given),-9.14,–,–
O=C(CC1C(=O)N(c2ccccc2)C(=O)N1CCc1cccs1)Nc1ccc(F)cc1 (stereo not given),-9.54,–,–
Cc1ccc(NC(=O)CSc2nc3ccccc3c3nc(CCn4cncc4C)nn23)cc1F,4.26,–,–
CCCCCn1c(CCCNC(=O)c2ccccc2OC)nc2ccccc21,2.09,–,–
COc1cccc(NC(=O)N(Cc2cn(C)c3ccccc23)C2CCCCCC2)c1,1.22,–,–
COC(=O)c1ccccc1NC(=O)c1cc(-c2ccccc2O)no1,0.223,–,–

SMILES,"activity change, negative = inhibition [%]",Potency,outcome
COc1ccc(Cn2ccc3nc(C)c(C(=O)Nc4ccc(C)c(F)c4)cc3c2=O)cc1,-7.62,–,–
Cc1cccc(NC(=O)CSc2ncc(-c3ccccc3)[nH]2)c1C,5.88,–,–
COc1ccccc1C1C(C(=O)N2CCCCC2)=C(C)Nc2nc3ccccc3n21 (stereo not given),-1.37,–,–
COc1ccc(NC(=O)c2ccco2)cc1NC(=O)COc1ccc(C)c(C)c1,–,–,inactive
Cc1ccc(Nc2ccc3cc(S(=O)(=O)N4CCCCC4)ccc3n2)cc1F,–,–,inactive
Cc1nc2ccccn2c(=O)c1NC(=O)c1c(F)cccc1F,-8.58,–,–
COc1ccc(C2=CC(c3ccccc3Cl)n3nc(-c4ccc(Cl)cc4)nc3N2)cc1 (stereo not given),5.67,–,–
CCN(CC)S(=O)(=O)c1nnc(NC(=O)COc2ccccc2Cl)s1,-3.74,–,–
COc1ccccc1NC(=O)c1oc2ccccc2c1NC(=O)C(C)C,-7.07,–,–
Cc1ccc(CCNC(=O)c2nnc(Cc3cccc(F)c3)o2)cc1,-3.81,–,–
C=C(C)C(=O)Nc1cccc(C2=NOC3(C2)C[C@H](C(N)=O)N(C(=O)C(c2ccccc2)c2ccccc2)C3)c1 (stereo not given in full),–,7.94 µM (active),–
O=C(c1ccc(Br)cc1)N(Cc1cccs1)c1ccc(F)cc1,3.55,–,–
Cc1cccc(C(=O)NCCc2nc3ccccc3n2Cc2ccccc2Cl)c1,2.99,–,–
O=C(NCc1cccnc1)C(=O)NCC(c1cccnc1)N1CCN(c2ccccc2)CC1 (stereo not given),-9.1,–,–
COc1ccc(-n2c(=O)c3sc4ccccc4c3n(CC(=O)Nc3cccc(C)c3)c2=O)cc1,3.99,–,–
O=C(CC(c1cccs1)N1Cc2ccccc2C1=O)Nc1ccc(F)c(F)c1 (stereo not given),–,–,inactive
Nc1ccc2nc3c(=O)[nH]c(=S)[nH]c3nc2c1,–,2.51 µM (active),–
Cc1oc2ccc(O)c(CN3CCC(C)CC3)c2c1C(=O)Nc1ccccc1,6.18,–,–
O=C(CSc1n[nH]c(-c2ccccc2)n1)N1CCCCC1,–,–,inactive
COC(=O)c1c(NC(=O)CCCOc2ccccc2)sc2c1CCC(C)C2 (stereo not given),–,–,inactive
